Experimental data taken from the supplement of paper PMC6555819.

Assays:
Experiment in all cases: PBM binding z-score (relative to random genomic background probes); higher = stronger binding; sequences stand for … in GC…GCGATTGACAGCGTAGAATGAAGG
[1] = system: FXR:RXRa (NR concentration 270 nM, RXRa partner concentration 90 nM)
In short: (§1)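 Probes were double-stranded and carried 34-nt variable regions with direct-repeat seeds, single-nucleotide variants, half-site ablations and random human genomic background sequences, printed on custom Agilent 4×180K protein-binding microarrays. Arrays were incubated 1 h with ligand-free nuclear receptor dimers in PBS pH 7.4, 2% milk, 0.02% Triton X-100, 1 mM DTT, 0.2 mg/mL BSA and 0.4 mg/ml salmon testes DNA. Antibodies against each partner (one per run) detected binding, and scanned fluorescence was regression-normalized. Binding z-scores use the random background probes as reference.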

[2] = system: LXRa:RXRa (NR concentration 270 nM, RXRa partner concentration 90 nM)
In short: as §1

[3] = system: LXRa homodimer (NR concentration 270 nM)
In short: as §1

[4] = system: LXRb:RXRa (NR concentration 270 nM, RXRa partner concentration 90 nM)
In short: as §1

[5] = system: LXRb homodimer (NR concentration 270 nM)
In short: as §1

[6] = system: PPARa:RXRa (NR concentration 270 nM, RXRa partner concentration 90 nM)
In short: as §1

[7] = system: PPARg:RXRa (NR concentration 180 nM, RXRa partner concentration 90 nM)
In short: as §1

[8] = system: PPARg:RXRa 270nM:90nM, anti-RXR (NR concentration 270 nM, RXRa partner concentration 90 nM)
In short: as §1

[9] = system: PPARg:RXRa 30nM:10nM, anti-RXR (NR concentration 30 nM, RXRa partner concentration 10 nM)
In short: as §1

[10] = system: PPARg:RXRa 90nM:30nM, anti-RXR (NR concentration 90 nM, RXRa partner concentration 30 nM)
In short: as §1

[11] = system: PPARg:RXRa DBDmut IVT, anti-RXR (DBD mutation: RXRa K156A/R161A, NR concentration 270 nM, RXRa partner concentration 90 nM)
In short: as §1

[12] = system: PPARg:RXRa IVT, anti-PPARg (NR concentration 270 nM, RXRa partner concentration 90 nM)
In short: as §1

[13] = system: PPARg DBDmut:RXRa IVT, anti-PPARg (DBD mutation: PPARg1 K132A/R137A, NR concentration 270 nM, RXRa partner concentration 90 nM)
In short: as §1

[14] = system: PPARg DBDmut IVT, anti-PPARg (DBD mutation: PPARg1 K132A/R137A, NR concentration 270 nM)
In short: as §1

[15] = system: PPARg homodimer (NR concentration 180 nM)
In short: as §1

[16] = system: PXR:RXRa (NR concentration 270 nM, RXRa partner concentration 90 nM)
In short: as §1

[17] = system: PXR homodimer (NR concentration 270 nM)
In short: as §1

[18] = system: RARa:RXR (NR concentration 270 nM, RXRa partner concentration 90 nM)
In short: as §1

[19] = system: RARa homodimer (NR concentration 270 nM)
In short: as §1

[20] = system: RARb:RXRa (NR concentration 270 nM, RXRa partner concentration 90 nM)
In short: as §1

Sequence | PBM binding z-score [1] | PBM binding z-score [2] | PBM binding z-score [3] | PBM binding z-score [4] | PBM binding z-score [5] | PBM binding z-score [6] | PBM binding z-score [7] | PBM binding z-score [8] | PBM binding z-score [9] | PBM binding z-score [10] | PBM binding z-score [11] | PBM binding z-score [12] | PBM binding z-score [13] | PBM binding z-score [14] | PBM binding z-score [15] | PBM binding z-score [16] | PBM binding z-score [17] | PBM binding z-score [18] | PBM binding z-score [19] | PBM binding z-score [20]
CCTAGCAGGCCAATCTGGGTCACTCAGGGCTTGA | 0.175 | 0.973 | -0.637 | 0.336 | -1.06 | 2.61 | 1.81 | 2.15 | -0.232 | 1.52 | 3.91 | 4.83 | 0.915 | -1.07 | 0.808 | 0.386 | -0.579 | 1.64 | -0.57 | 1.35
CGAACTAGGTCAGAATAGGACAGTGAAGGATGAT | 1.39 | 0.992 | -0.0335 | 0.45 | -0.693 | 3.02 | 5.03 | 4.31 | 1.81 | 3.36 | 6.67 | 6.96 | 2.83 | 1.87 | 0.535 | 0.652 | 0.356 | 1.01 | 0.988 | 2.73
TCTACCAGGCCAGAGGGTCACTCAAGAGGTACGG | 1.36 | 1.24 | -0.237 | 1.38 | -0.315 | 2.65 | 2.06 | 3.41 | 3.25 | 3.44 | 1.61 | 1.75 | -0.383 | -0.224 | 1.12 | 1.82 | -0.126 | 2.67 | 0.116 | 2.51
CCTCGGAAGACAACAGGAGGTCAGAGCTGCCAGA | 0.802 | 1.66 | 1.65 | 1.31 | -0.201 | 1.62 | 0.36 | 0.247 | -0.599 | -0.387 | -0.389 | -0.416 | -0.399 | -1.87 | 1.38 | 1.62 | 0.458 | 2.01 | 0.559 | 1.81
CGTCCAAGGTCAATGCTAAGTCAGTGAAAGCATT | 6.87 | 4.59 | 0.722 | 3.58 | 0.637 | 4.73 | 3.59 | 4.12 | 0.983 | 2.55 | 2.98 | 3.34 | 0.647 | -0.584 | 2.4 | 3.51 | 0.823 | 4.32 | 0.642 | 5.01
GCTGCTAGGTCAGGCTGGTCAGCTAACGGGTACG | 0.826 | 0.306 | -0.725 | -0.222 | -1.11 | 1.3 | 0.457 | 0.956 | -0.364 | -0.0747 | 3.75 | 2.35 | -1.05 | -1.02 | -0.17 | -0.0298 | -0.747 | 0.0805 | -0.715 | 3.35
CCGAGTAGGTTATGGGGCATTCTGGCAACGGTGA | 0.393 | 0.413 | -0.113 | 0.625 | -0.33 | 2.14 | 3.38 | 4.15 | 2.03 | 3.6 | 3.05 | 3.19 | -0.237 | -1.42 | 1.24 | 0.151 | 0.0972 | 0.523 | 0.262 | 0.978
TCTGCTAGGTCAACGATGGTCACCTAATCTGCTA | 3.57 | 2.97 | 0.264 | 2.05 | -0.183 | 3.49 | 2.96 | 3.36 | 1.98 | 2.76 | 4.12 | 4.82 | 0.776 | 0.398 | 0.811 | 2.12 | -0.994 | 2.8 | -0.586 | 4.2
TCTTGTAGATCAATAGGAGGTTAAGAAAGATCGA | 0.54 | 1.36 | 0.474 | 0.851 | 0.157 | 1.36 | 0.389 | 1.57 | 2.93 | 2.25 | 1.97 | 0.955 | 0.693 | 0.624 | 0.344 | 0.712 | 0.557 | 1.04 | 0.522 | 0.202
TAGCCTAGGTCATTCAGGGGCCAGTGTAGAAAGC | 4.78 | 3.98 | 0.7 | 3.06 | 1.08 | 3.66 | 1.53 | 2.43 | 0.00175 | 1.14 | 1.87 | 2.74 | 0.0729 | -0.141 | 1.39 | 2.27 | -0.259 | 3.32 | -0.591 | 3.96
CAGCCTAGGTCAGAGCCAGTATAGGAGGAACGTT | 1.65 | 0.992 | -0.0153 | 0.607 | -0.514 | 1.69 | 0.786 | 0.566 | -0.211 | 0.234 | 1.93 | 1.53 | -0.412 | -1 | 0.951 | 0.261 | -0.164 | 0.723 | 0.33 | 3.08
ATCGAAAGGTCGACGAGGTGAGTATCCACCGTTT | 3.97 | 3.28 | -0.0498 | 2.63 | 0.248 | 4.28 | 2.41 | 3.45 | 0.781 | 2.21 | 0.709 | 1.86 | 0.578 | 0.779 | 1.21 | 2.78 | 0.403 | 3.19 | 0.424 | 3.84
TCGAGTATGTTAGTCGGGGCATTCAGCCAACATA | -0.336 | -0.354 | -0.761 | 0.103 | -0.713 | -0.0801 | -0.372 | 0.0519 | 0.966 | 0.691 | 0.962 | 0.119 | -0.528 | -0.979 | -0.491 | -0.224 | -0.529 | -0.247 | -0.841 | 0.204
